Screens: PubChem BioAssay, National Center for Advancing Translational Sciences (NCATS)
NPC1 promoter act – activates the NPC1 promoter. Potency, µM (series often up to 9.22 µM), for the others: top-dose activation, most hits filed as activators. 2.4% of 320,000 active. Huh7 NPC1 promoter luciferase reporter, 24 h. AID 485313; also: % of control where 0% means no effect; nearly all actives have a fitted effect of over 60% in size
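Stable NPC1-promoter luciferase Huh7 line; cpd (DMSO) 24 h, 37 °C, 5% CO2; Amplite luciferase reagent 10 min RT; luminescence readout. qHTS format.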
Rab9 prom act – activates the Rab9 promoter; Huh7 Rab9 promoter-luciferase reporter, luminescence, 24 h; Potency, µM (top dose mostly 9.22 µM), for inactives: at the top dose activation, negative = inhibition, hits mostly activators; 2.8% of 320,000 active; AID 485297; also: % of control where 0% means no effect; nearly all actives have a fitted effect of over 60% in size
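Luciferase signal after 10 min detection reagent at ambient indicates Rab9 promoter upregulation; stably transfected Huh7 cells were treated 24 h with compound in DMSO at 37 °C, 5% CO2.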
FLuc counter – counter-screen for miR-21 project: firefly luciferase inhibitors or activators; P08659; purified FLuc, Km substrates, luminescence inhibition; Potency, µM (top dose mostly 57.5 µM), inactives show top-dose activity change, negative = inhibition, most hits filed as inhibitors; 6.9% of 360,000 active; AID 588342;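 also: plate controls were vehicle for no effect and reference inhibitor for full effect; nearly all actives have a fitted effect of over 55% in size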
Target sequence (P08659 whole entry, looked up): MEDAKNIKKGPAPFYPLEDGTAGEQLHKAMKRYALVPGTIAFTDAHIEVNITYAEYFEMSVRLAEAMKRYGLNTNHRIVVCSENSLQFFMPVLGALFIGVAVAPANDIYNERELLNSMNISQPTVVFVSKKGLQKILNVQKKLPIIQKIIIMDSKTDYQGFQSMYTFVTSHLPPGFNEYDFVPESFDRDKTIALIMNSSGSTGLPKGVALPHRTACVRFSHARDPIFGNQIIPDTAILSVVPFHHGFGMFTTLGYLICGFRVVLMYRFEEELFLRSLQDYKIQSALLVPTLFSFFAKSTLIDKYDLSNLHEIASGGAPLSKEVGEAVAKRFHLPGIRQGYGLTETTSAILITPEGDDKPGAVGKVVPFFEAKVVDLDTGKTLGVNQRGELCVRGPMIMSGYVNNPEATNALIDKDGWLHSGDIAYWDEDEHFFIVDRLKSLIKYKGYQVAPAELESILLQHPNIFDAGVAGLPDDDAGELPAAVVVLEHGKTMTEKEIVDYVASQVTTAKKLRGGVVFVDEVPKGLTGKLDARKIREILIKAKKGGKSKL
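Purified P. pyralis luciferase, 10 nM final, with Km-level 10 uM D-luciferin and 10 uM ATP in 50 mM Tris acetate pH 7.5, 10 mM Mg acetate, 0.01% Tween-20, 0.05% BSA; 6-point qHTS titration about 60 µM downward; luminescence read.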
SMN2 splice up – SMN2 splice variant enhancement. HEK293 SMN2-luciferase splicing reporter, luminescence, 30-36 h. Potency, µM (top dose mostly 46.1 µM), without a hit: at the highest dose activity change, positive = activation, actives largely listed as activators. 2.8% of 210,000 active; also: % of control where 0% means no effect; nearly all actives have a fitted effect of over 55% in size
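qHTS luciferase splicing reporter: luminescence rises when SMN2 exon 7 is included in transfected HEK293 cells. Compound exposure lasted 30-36 h at 37C, with 4.5 mM final sodium butyrate as control, followed by a ONE-Glo read.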
ELG1 genotoxic – induces genotoxicity in HEK293T cells with luciferase-tagged ELG1. Potency, µM (series often up to 46 µM), for inactives: at the highest dose activity change, positive = activation, usual class: activators. HEK293T ELG1-luciferase reporter, luminescence, 16 h. 1.3% of 330,000 active; also: % of control where 0% means no effect; nearly all actives have a fitted effect of over 60% in size
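Reporter readout depends on ELG1 protein level, which increases with genetic stress. After 16 hr compound exposure at 37 °C, luciferase activity was quantified using ONE-Glo.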
* = called active by the depositor; ? = inconclusive; · = not tested or not shown; [ ] = another dose, or the depositor's remark. A selection: hits, their analogues and other compounds. The true share with any hit is near 7.4%. Calls follow the shape of the dose curve; as a rule, active = well fitted curve in the direction sought with a large enough effect; inconclusive = small, poorly fitted or top-dose-only effect, or another doubt; inactive = no such curve, though single readings can be large; an effect the other way counts as inactive or inconclusive. Potency is read from the fitted curve at half-maximal effect.

SMILES	NPC1 promoter act	Rab9 prom act	FLuc counter	SMN2 splice up	ELG1 genotoxic
O=C(Nc1ccc(-c2nc3cc(Cl)ccc3o2)cc1)c1cc(Br)ccc1Cl	·	·	?	-7.3%	·
COC(=O)C1CN(C(=O)COc2ccc(Cl)cc2Cl)c2ccccc2O1 (stereo not drawn)	0.8%	1.4%	19µM*	·	2.9%
COc1ccc(C(=O)Nc2ccccc2C(=O)Nc2cccc(C)n2)cc1	?	26.3%	5.36µM*	·	4.0%
CCCCN(CCCC)C(=O)c1cc2c(=O)n3ccccc3nc2s1	·	·	3.1%	-1.7%	·
Cc1nn(CC(=O)OCC(=O)c2ccc(OC(F)F)cc2)c(C)c1[N+](=O)[O-]	-4.6%	-2.8%	5.0%	·	-0.3%
C#CCNC(=O)C1=C[C@H](c2csc3ccccc23)C[C@H](OCCCCO)O1	-3.8%	0.5%	1.0%	·	-2.6%
Brc1cccc(-c2nnn3c2nc(NCc2ccc4c(c2)OCO4)c2ccccc23)c1	·	·	-7.7%	14.1µM*	·
OCCNC(=S)Nc1cc(Cl)cc(Cl)c1	-3.4%	-2.2%	-3.7%	·	-3.6%
CCc1ccc(Cn2c(CNS(=O)(=O)c3ccc(F)c(Cl)c3)nc3cccnc32)cc1	·	·	-7.7%	·	·
O=C(NCCc1ccc(F)cc1)c1cc(-c2ccncc2)nc2ccccc12	-3.4%	-5.8%	4.1%	·	-7.7%
CCn1c(SCC(=O)OC)nc2cc(S(=O)(=O)N3CCOCC3)ccc21	-3.8%	-4.0%	6.7%	·	11.7%
CCCCOc1cccc(C(=O)Nc2ccc(S(=O)(=O)Nc3cc(C)on3)cc2)c1	-7.2%	-1.2%	19µM*	·	4.1%
O=C(OCC1CC(c2ccccc2)=NO1)c1ccc(Cl)cc1 (stereo not drawn)	1.0%	-6.2%	-9.8%	-1.0%	-1.2%
O=c1cc(O)c2ccc(O)cc2o1	0.0%	7.7%	-0.6%	·	1.5%
O=[N+]([O-])c1ccc(C(O)CSC(=S)N2CCCCC2)cc1 (stereo not drawn)	2.82µM*	25.3%	16.9µM*	·	16.9%
O=C(Nc1ccc(Cl)cc1)c1ccc2c(c1)OCO2	0.398µM*	?	1.35µM*	4.47µM*	?
COc1ccc(OC)c(Nc2nc(-c3sc(C)nc3C)cs2)c1	-0.1%	1.1%	?	-17.3%	-2.4%
O=c1[nH]c(/C=C2\C=Nc3ccccc32)c(O)n1Cc1ccccc1F	-11.0%	-24.0%	-17.9%	-17.6%	-6.1%
CC(Cc1ccccc1)NC(=O)CCCN1C(=O)c2ccccc2C1=O (stereo not drawn)	0.3%	-1.4%	-1.0%	·	0.2%
O=C(Nc1ccc(OCc2ccccc2)cc1)c1ccccc1	?	?	1.2%	?	16.4%
CNc1ccccc1C(=O)OCC(=O)c1ccc(F)cc1	20.0%	22.8%	5.36µM*	-5.8%	12.1%
CC1CN(C(=O)CCC(=O)N2CCN(c3cccc(C(F)(F)F)c3)CC2)c2ccccc2O1 (stereo not drawn)	-1.2%	-24.7%	0.8%	·	-5.3%
Cc1ccc(C2=Nc3ccccc3N(CC(=O)Nc3ccccc3C)C(=O)C2)cc1C	·	·	10.7µM*	·	·
O=C(O)Cc1sc(N/N=C\c2ccccc2)nc1-c1ccccc1	6.5%	11.8%	23.9µM*	16.1%	0.5%
COc1ccc(-c2nc(C#N)c(NCCCn3ccnc3)o2)cc1OC	24.0%	20.2%	15.1µM*	6.31µM*	?
SMILES	NPC1 promoter act	Rab9 prom act	FLuc counter	SMN2 splice up	ELG1 genotoxic
CC(=O)c1cccc(NC(=S)NC(=O)c2ccccc2Br)c1	5.8%	1.0%	16.9µM*	-4.3%	0.7%
O=C(Nc1cccc(O)c1)c1ccc(NC(=O)c2cccs2)cc1	?	5.1%	15.1µM*	·	?
O=C(/C=C/Nc1ccccc1C(F)(F)F)c1ccco1	2µM*	0.708µM*	1.2µM*	10µM*	2.91µM*
O=C(COc1ccc(Br)cc1)Nc1ccc(Cc2ccncc2)cc1	-3.6%	-8.6%	-15.8%	-13.4%	-2.9%
Cc1cc(C)n(-c2cc(C(C)(C)C)nc3c(-c4ccc(Cl)cc4)cnn23)n1	-3.4%	6.2%	?	-7.2%	3.2%
Cc1ccc(Cl)c2sc(N3CCN(C(=O)c4ccco4)CC3)nc12	-2.3%	-3.9%	-0.8%	·	-13.5%
CC(C)C(=O)Nc1cccc(C(=O)Nc2nnc(C(C)C)s2)c1	2.82µM*	1.41µM*	?	11.2µM*	?
Cc1cc2nc(SC(C)C(=O)O)[nH]c2cc1C (stereo not drawn)	-1.1%	0.3%	21.3µM*	-3.4%	-0.5%
Cc1nc(C)c(C(=O)OCC(=O)NCc2ccccc2)s1	-0.5%	-5.3%	-1.1%	·	2.8%
Cc1ccc(-c2cc(-c3nnc(SCC(=O)NC(C)C(C)C)n3N)c3ccccc3n2)cc1 (stereo not drawn)	0.1%	-0.3%	8.49µM*	-3.5%	0.1%
CC1CCc2sc(C(=O)OCC(=O)NCc3ccccc3)cc2C1 (stereo not drawn)	-1.2%	-0.9%	6.8%	·	10.1%
COc1ccc(C(=O)CC(=O)C(=O)Nc2cc(OC)ccc2OC)cc1	-5.5%	-5.2%	-3.2%	·	-0.1%
CN(c1ccccc1)S(=O)(=O)c1cccc(NC(=O)c2cc(=O)c3ccccc3o2)c1	-3.6%	-15.4%	-1.0%	-47.8%	-16.0%
Cc1cc(C)c(S(=O)(=O)NCc2nc3nc(C)cc(C)n3n2)c(C)c1	1.1%	2.6%	2.5%	·	-0.2%
CC(c1ccccc1)N1C(=O)c2ccc(C(=O)Nc3ccccc3C(=O)O)cc2C1=O (stereo not drawn)	-5.0%	3.4%	23.9µM*	·	-12.1%
O=C(CSc1nnc(NC(=O)c2ccc(F)cc2F)s1)NC1CC1	?	?	7.57µM*	·	?
Cc1ccc(N(CC(=O)NCCSc2ccccc2)S(=O)(=O)c2ccc(F)cc2)cc1	·	·	2.7%	-40.1%	·
COc1ccccc1C(=O)NC(=O)COC(=O)CN1C(=O)NC(C)(C)C1=O	2.1%	-0.3%	5.6%	·	-3.2%
Cc1ccccc1NC1=NC(C)(C)N=C(N)N1	9.1%	2.8%	-0.6%	0.224µM*	0.4%
N#Cc1ccccc1NC(=O)c1ccc2c(c1)OCCO2	?	?	21.3µM*	·	?
CCOC(=O)c1ccc2ncc(-c3ccccc3)nc2c1	3.16µM*	3.55µM*	5.36µM*	178.7%	10.3µM*
Cc1cc([N+](=O)[O-])nn1CC(=O)N/N=C/c1ccc(O)cc1O	-13.3%	-19.3%	-2.1%	·	21.5%
CCCC(C(=O)Nc1ccc2c(C)cc(=O)oc2c1)c1ccccc1 (stereo not drawn)	4.1%	-1.2%	9.3%	·	-6.3%
CCc1cc(C(=O)Nc2ccc(OC)nc2)sc1C	12.6%	-34.0%	21.3µM*	·	9.3%
Cc1csc(NS(=O)(=O)c2ccc(Cl)cc2)n1	-4.2%	8.7%	0.5%	·	-5.4%
CN(C)c1ccc(/C=N/NC(=O)C(=O)N2CCCCCC2)cc1	-0.1%	-3.5%	-22.9%	·	4.6%
Fc1ccc(-n2ncc3c(NC4CCCCCC4)ncnc32)cc1	·	·	4.78µM*	·	·
COCCNc1nc2sc3c(c2c(=O)n1Cc1ccco1)CCCCC3	?	2µM*	?	31.6µM*	?
CCCn1nc(C(=O)Nc2ccc(S(=O)(=O)Nc3nccs3)cc2)c2ccccc2c1=O	-1.9%	-0.9%	-1.1%	7.94µM*	-1.1%
